Assay outcomes (PubChem BioAssay)
Neddyl block = inhibitors of human cullin neddylation; P61081+Q13564; TR-FRET cullin neddylation, biochemical; inhibition, % at 25 µM; hit rate 0.58% among 360,000; AID 651699; in the data active means inhibition above about 36%
GC-B act = GC-B (human) receptor activation; P20594; hit rate 0.11% among 370,000; HEK293-GC-B cells, CNP EC30, cGMP TR-FRET; 0% at EC30 CNP, 100% saturating CNP; activation, % at 10 µM;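 active means activation at 10 µM reaching about 35% in either raw or pattern-adjusted values, limit read from the data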
NOD2 RIPK2 PPI = blocks binding of human NOD2 to RIPK2 | hit rate 0.38% among 360,000 | inhibition, % at 4.98 µM | O43353 | CHO BLA complementation NOD2-RIPK2, CCF4 ratio; in the data active means inhibition above about 21%
TLR4 MyD88 comp = TLR4-MyD88 interaction inhibition in cells. inhibition, % at 8.4 µM. AID 861. hit rate 0.18% among 200,000. HeLa CL3-4 TLR4/MyD88 BLA complementation, FRET ratio. O00206+Q99836; in the data active means inhibition above about 25%
GC-A act = GC-A (human) enzyme activation; activation, % at 10 µM; P16066; HEK293 GC-A cells, cGMP TR-FRET, EC30 ANP; 0% at EC30 ANP, 100% saturating ANP; hit rate 0.14% among 370,000; in the data active means activation above about 40%
TLR9-MyD88 inh = blocks human TLR9 binding to MyD88. Q9NR96+Q99836. CHO BLA complementation TLR9-MyD88, CCF4 FRET ratio. inhibition, % at 4.98 µM. hit rate 0.21% among 340,000. AID 504734;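 active means inhibition above the mean over all tested compounds plus 3 SD, cut at about 21% in these data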
Neddyl inh conf = cullin neddylation inhibition, confirmation; shares compounds with Neddyl block; TR-FRET cullin neddylation biochemical assay; calls only at 25 µM; hit rate 13% among 1,800; AID 652217; in the data active means inhibition above about 40%;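 further: neddylation substrate is the cullin 1 ring ligase complex with SKP2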
Of the large screens only hits and unclear results are named; the others gave an inactive call (follow-up assays come after a bar, where shown). Rows were chosen to be rich in hits. Some 1.2% of all compounds tested hit in one or more screens of this group.

Cc1cc(C)n2nc(C(=O)NCc3ccco3)cc2n1	Neddyl block 51.0
CC[C@H](CCC(=O)N(c1ccccc1)c1ccccc1)c1ccc(C)cc1	none (no result: Neddyl block, NOD2 RIPK2 PPI, TLR4 MyD88 comp, TLR9-MyD88 inh)
CCCOc1ccc(-c2nn(-c3ccccc3)cc2/C=C2\SC(N)=NC2=O)cc1	none (not shown: Neddyl block)
COC(=O)c1ccccc1N/C=C1\CCc2c(c(C)nn2-c2ccccn2)C1=O	Neddyl block 37.5 | Neddyl inh conf inactive
COc1ccc(/C=N/NC(=O)c2ccc(-c3ccccc3)cc2)cc1O	none
Cc1cc(Cn2nc(C(=O)NCc3cccs3)cc2-c2ccccc2)on1	none (no result: TLR4 MyD88 comp)
O=C(Nc1ccc2nc(-c3cccnc3)[nH]c2c1)C1CCCCC1	Neddyl block 40 | Neddyl inh conf inactive
CN1CCOc2c1cnn(CCO)c2=O	Neddyl block 40 (no result: TLR4 MyD88 comp, TLR9-MyD88 inh) | Neddyl inh conf inactive
O=c1[nH]c(CSc2nnnn2-c2ccc(Cl)cc2)nc2ccccc12	none
Cc1nc2c(C#N)cnn2c2c1CCN(Cc1ccccc1)N2C	none
COc1ccc(CCNC(=O)CC2Nc3cc(C)c(C)cc3NC2=O)cc1OC (configuration not stated)	Neddyl block 40 | Neddyl inh conf inactive
Cc1nn(-c2ccccc2)c2nc3c(cc12)C(=O)CCC3	Neddyl block 43.6 | Neddyl inh conf inactive
CC(=O)Nc1ccc(C(=O)COC(=O)CCN2C(=O)C3CC=CCC3C2=O)cc1 (configuration not stated)	Neddyl block 57.8 (no result: TLR4 MyD88 comp) | Neddyl inh conf inactive
COc1ccc(CNC(=O)[C@H](C)NC(=O)C2CCN(C(=O)[C@@H](N)Cc3ccccc3)CC2)cc1	none (no result: TLR4 MyD88 comp)
O=C(O)CCc1ccc(-c2cccs2)n1CC1CCCO1 (configuration not stated)	Neddyl block 49.2 | Neddyl inh conf inactive
O=C(CCCN1C(=O)C(=Cc2ccc3c(c2)OCO3)SC1=S)Nc1ccc(C(=O)O)c(O)c1	none (no result: TLR4 MyD88 comp, TLR9-MyD88 inh)
S=C(Nc1ccc2nc(-c3ccccn3)c(-c3ccccn3)nc2c1)N1CCOCC1	Neddyl block 46.7 | Neddyl inh conf inactive
CC(C)OC(=O)C(C#N)c1nc2ccccc2nc1N1CCCC1 (configuration not stated)	Neddyl block 41.0 (no result: GC-B act, GC-A act) | Neddyl inh conf inactive
CCc1cc2c3c(c(=O)oc2cc1OC(C)C(=O)O)CCCC3 (configuration not stated)	none (not shown: Neddyl block, TLR4 MyD88 comp)
OC1CCCN(Cc2c3ccccc3cc3ccccc23)C1 (configuration not stated)	Neddyl block 49.7 | Neddyl inh conf active
CCCCCNC(=O)C(c1ccc(-c2ccccc2)cc1)n1c(=O)c(-c2ccccc2)nc2ccccc21 (configuration not stated)	none (no result: TLR4 MyD88 comp, TLR9-MyD88 inh)
N#CCCn1c(-c2nonc2NC(=O)c2ccccc2Cl)nc2ccccc21	none
COc1ccc(NC(=O)c2cc(-c3ccc(C)cc3)on2)cc1OC	none (no result: TLR4 MyD88 comp)
N=c1c(C(=O)NCc2ccco2)cc2c(=O)n3ccccc3nc2n1Cc1ccc(Cl)cc1	Neddyl block 54.7 | Neddyl inh conf inactive
Cc1ccc(SCc2c(C(=O)N/N=C/c3ccc4c(c3)OCO4)nnn2-c2nonc2N)cc1	none (no result: TLR4 MyD88 comp)
NCCC(=O)NC[C@H]1O[C@@H](n2cnc3c(N)ncnc32)[C@H](O)[C@@H]1O	none (no result: TLR4 MyD88 comp)
O=C(COc1ccccc1)Nc1nnc(-c2ccc(Cl)s2)o1	Neddyl block 37 | Neddyl inh conf inactive
CC1CCc2c(sc(N)c2C(N)=O)C1 (configuration not stated)	Neddyl block 40.2 | Neddyl inh conf inactive
CC(C)c1ccc2[nH]c3c(c2c1)CCC/C3=N\NC(=O)c1ccncc1	none (no result: TLR4 MyD88 comp)
CCN1CCc2c(sc(NC(=O)Cc3ccccc3)c2C(N)=O)C1	none (no result: TLR4 MyD88 comp)
CC(C)c1ccccc1NC(=S)NCC1(N(C)C)CCCCC1	none (no result: TLR4 MyD88 comp)
CCN(CC)C1=N/C(=C\c2ccc(OC)cc2)C(=O)N1c1ccccc1	Neddyl block 48 | Neddyl inh conf inactive
O=C(Cc1ccc(S(=O)(=O)N2CCOCC2)s1)Oc1ccc(F)cc1	none (no result: TLR4 MyD88 comp)
COC(=O)C1=C[C@@H](C(=O)OC)[C@@H]2C3=C(C(=O)[C@@]2(C)NC(=O)c2ccccc2)[C@H](C)C(C(=O)OC)=C(C(=O)OC)[C@@H]3C1	none (no result: TLR4 MyD88 comp)
O=C(O)c1ccc(NC(=O)c2cccc(C(=O)Nc3ccc(C(=O)O)cc3)n2)cc1	none (no result: TLR4 MyD88 comp)
